Results taken from PubChem BioAssay.
Potency and affinity values are given separately. Results filed as inconclusive are left out. Active and inactive are the calls of the source.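 The calls were made as follows, unless noted: active = signal drop whose fitted half-maximal concentration is at most twice the top valid dose, in every test run; inconclusive = mixed calls across runs, poor fit, or flat 30 to 70% inhibition; inactive = wrong direction, flat within 30%, or potency beyond limit.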

Assays:
[1] = cytotoxicity in PAX8-dependent RMG-1 cells, dose response, cell-based, cherry-pick (AID 687029);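 also: cells exposed to compound for 96 hours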
[2] = cytotoxicity in IOSE-T80 ovarian epithelial cells, dose response, selectivity assay for PAX8 inhibitor project, cell-based, cherry-pick (AID 687032;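 active = fitted half-maximal concentration for viability loss no higher than twice the top valid dose, in every repeat run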;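 also: cells exposed to compound for 96 h before reading; 0% = neutral control wells and -100% = 2 µM mitoxantrone kill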)
[3] = inhibitors of CMV-promoter luciferase reporter, dose response, counter-screen for Pax8 inhibitor project, cell-based, HEK293, luminescence, dry powder (AID 743020;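 active = signal-lowering compounds whose fitted half-maximal concentration is at or below twice the top tested dose in every run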;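 also: HEK293 cells stably expressing the CMV luciferase reporter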)
[4] = non-specific cell cytotoxicity, dose response, cytotoxicity control for PAX8 inhibitor project, plate reader, dry powder samples (AID 743021; call rule not given here)
[5] = HeLa cell cytotoxicity, dose response, cytotoxicity control, ATP luminescence, cherry-pick samples (AID 687004;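 active = a fitted half-maximal concentration no higher than twice the top valid tested dose, with signal falling as cells die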;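 also: 0% = neutral control median and -100% = staurosporine 10 µM control median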)
[6] = inhibitors of PAX8-driven TPO luciferase reporter, dose response, RMG-I cells, cherry-pick (AID 687027;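 active = every replicate test run called active, with the signal dropping as expected and potency within twice the top valid dose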)
[7] = IGROV1 ovarian cancer cell cytotoxicity, dose response, PAX8 inhibitor project, plate reader, dry powder samples (AID 743043; call rule not given here;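 also: more negative means fewer viable cells or more cytotoxicity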)
[8] = IOSE-T80 ovarian epithelial cell cytotoxicity, dose response, cytotoxicity control for PAX8 inhibitor project, plate reader, dry powder samples (AID 743045; call rule not given here;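 also: 0% = neutral control median and -100% = positive control median; more negative values mean more cell killing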)
[9] = NIH:OVCAR-3 ovarian cancer cell cytotoxicity, dose response, PAX8 inhibitor project, plate reader, dry powder samples (AID 743044; call rule not given here); conditions: NIH:OVCAR-3 ovarian cancer cell viability, active compounds read low; at 4.2 µM unless noted

Measured: max activity

CC[C@H](C)[C@@H]1NC(=O)CNC(=O)c2csc(n2)[C@H](C(C)(C)O)OC(=O)C(C)(C)[C@H](CCCC(C)(Cl)Cl)OC(=O)c2csc1n2
inactive: [1] | [2] | [3] | [4]

O=c1[nH]c2ccccc2n1C1CCN(C(CCc2ccccc2)c2nnnn2-c2ccc3c(c2)OCCO3)CC1 (centres undefined)
inactive: [1]

CC1=C(N2CC2)C(=O)C(CO)=C(N2CC2)C1=O
inactive: [1] | [2] | [3]

COC(=O)C1=C(C(=O)OC)C2OC1c1cc3ccccc3cc12
inactive: [1] | [2]

C[C@H]1CN([C@@H](C)CO)C(=O)CCCn2nncc2CO[C@H]1CN(C)C(=O)Oc1cccc2ccccc12
inactive: [5]

O=c1[nH]c2ccccc2n1C1CCN(C(CCc2ccccc2)c2nnnn2Cc2ccccc2)CC1 (centres undefined)
inactive: [1] | [2] | [3]

C[C@H]1CCC/C=C/[C@@H]2C[C@H](O)C[C@H]2[C@H](O)/C=C/C(=O)O1
inactive: [1] | [2] | [3] | [4]

O=c1[nH]c(CN2CC=C(c3ccccc3)CC2)nc2cc(C(F)(F)F)ccc12
inactive: [5]

CC12CCC3C(CCC4(O)CC(O)CCC34C=NO)C1(O)CCC2C1=COC(=O)C1 (centres undefined)
inactive: [1] | [2] | [3] | [4]

O=c1[nH]c2ccccc2n1C1CCN(C(c2cccc3ccccc23)c2nnnn2-c2ccc3c(c2)OCCO3)CC1 (centres undefined)
inactive: [1] | [2] | [3] | [4]

C[C@@H]1O[C@@H](O[C@@H]2C=C3CCC4C(CC[C@]5(C)[C@@H](c6ccc(=O)oc6)CC[C@]45O)[C@@]3(C)CC2)[C@H](O)[C@H](O)[C@H]1O (some centres undefined)
inactive: [1] | [2] | [3] | [4]

CC1=C(O)C(=O)C=C2C1=CC=C1C2(C)CCC2(C)C3CC(C)(C(=O)O)CCC3(C)CCC12C (centres undefined)
inactive: [1] | [2] | [3]

CCn1nc(/C=C/c2ccccc2)nc2c(=O)n(C)c(=O)nc1-2
inactive: [1]

C=C1C(C)C2C(Cc3ccccc3)NC(=O)C23OC(=O)/C=C/C(O)CCCC(C)C/C=C/C3C1O (centres undefined)
inactive: [1] | [2]

COC(=O)C1=C(c2ccc(F)cc2OCc2ccccc2)C[C@@H]2CC[C@H]1N2C(=O)NC1Cc2ccccc2C1
inactive: [1] | [2] | [3] | [4]

NC(=O)c1cn(C2OC(CO)C(O)C2O)c2ncnc(N)c12 (centres undefined)
inactive: [1] | [2]

O=c1[nH]c2ccccc2n1C1CCN(C(c2cc3ccccc3o2)c2nnnn2Cc2ccccc2)CC1 (centres undefined)
inactive: [1] | [2] | [3]

CSCCC(c1nnnn1-c1ccc2c(c1)OCCO2)N1CCC(n2c(=O)[nH]c3ccccc32)CC1 (centres undefined)
inactive: [1] | [2] | [3] | [4]

COC(=O)C1=C(c2ccc(F)cc2OCc2ccccc2)C[C@@H]2CC[C@H]1N2C(=O)NCc1ccc2[nH]ccc2c1
inactive: [1] | [2] | [3] | [4]

O=c1[nH]c2ccccc2n1C1CCN(C(c2cc3ccccc3o2)c2nnnn2-c2ccc3c(c2)OCCO3)CC1 (centres undefined)
inactive: [1]

CC1=CC(C)CC(C)OC(=O)CC(c2ccc(O)cc2)NC(=O)C(Cc2c(Br)[nH]c3ccccc23)N(C)C(=O)C(C)NC(=O)C(C)C1 (centres undefined)
inactive: [1] | [2] | [3] | [4]

N#CC1c2ccccc2-n2nncc2CN1Cc1cc(Cl)cc(Cl)c1 (centres undefined)
inactive: [1] | [2] | [3] | [4]

CCCc1nc2ccc(Br)cc2c(=O)n1-c1ccc([N+](=O)[O-])c(C(F)(F)F)c1
inactive: [6] | [1] | [2] | [3] | [4]

CC[C@@]1(O)C(=O)OCc2c1cc1n(c2=O)Cc2cc3c(NC(=O)CN)cccc3nc2-1
inactive: [1] | [2] | [3] | [4]

COc1ccc(-n2nnnc2C(CCc2ccccc2)N2CCC(n3c(=O)[nH]c4ccccc43)CC2)cc1 (centres undefined)
inactive: [1]

O=c1[nH]c2ccccc2n1C1CCN(C(c2ccccc2OC(F)(F)F)c2nnnn2-c2ccc3c(c2)OCCO3)CC1 (centres undefined)
inactive: [1]

COc1cc2c(c(OC)c1OC)-c1ccc(O)cc1[C@@H](NC(C)=O)CC2
inactive: [1] | [2] | [3] | [4]

C[C@@H]1CN([C@@H](C)CO)C(=O)CCCn2nncc2CO[C@H]1CN(C)C(=O)Oc1cccc2ccccc12
inactive: [5]

CC(=O)OC(C)(C)/C=C/C(=O)C(C)(O)C1C(O)CC2(C)C3CC=C4C(CC(O)C(=O)C4(C)C)C3(C)C(=O)CC12C (centres undefined)
inactive: [1] | [2] | [3] | [4]

CSCCC(c1nnnn1Cc1ccccc1)N1CCC(n2c(=O)[nH]c3ccccc32)CC1 (centres undefined)
inactive: [1] | [3] | [4]

COc1ccc(CC2C(=O)NC(C)C(=O)N(C)C3C(=O)N(C)C(Cc4ccc(O)c(c4)Oc4ccc(cc4)C3O)C(=O)NC(C)C(=O)NC(C)C(=O)N2C)cc1 (centres undefined)
inactive: [1] | [2] | [4]

CC1CC(C)CC(C)C(O)C(C#N)=CC=CCC(C2CCCC2C(=O)O)OC(=O)CC(O)C(C)C1 (centres undefined)
inactive: [1] | [3] | [4]

CC(=CCOc1ccc2ccc(=O)oc2c1)C1=CC(=O)C(C)(C)O1
inactive: [1] | [2] | [4]

CC(=O)OC1CC(OC2C(O)CC(OC3C(O)CC(OC4CCC5(C)C(CCC6C5CCC5(C)C(C7=CC(=O)OC7)CCC65O)C4)OC3C)OC2C)OC(C)C1OC1OC(CO)C(O)C(O)C1O (centres undefined)
inactive: [1] | [2] | [4]

COC1C(O)C(C)OC(OC2CCC3(C)C(CCC4C3C(O)CC3(C)C(C5=CC(=O)OC5)CCC43O)C2)C1O (centres undefined)
inactive: [1] | [2] | [4]

O=C1NC2C(=CC(O)C(O)C2O)c2cc3c(cc21)OCO3 (centres undefined)
inactive: [1] | [3] | [4]

CC12CCC3C(CCC4(O)CC(O)CCC34C=O)C1(O)CCC2C1=CC(=O)OC1 (centres undefined)
inactive: [1] | [2] | [4]

O=C(c1ccccc1)C(CN1CCCC1)c1ccccc1 (centres undefined)
inactive: [1] | [2] | [4]

COc1cc(C2c3cc4c(c(O)c3CC3COC(=O)C32)OCO4)cc(OC)c1OC (centres undefined)
inactive: [1] | [2] | [4]

COc1ccc(C(c2nnnn2Cc2ccccc2)N2CCC(n3c(=O)[nH]c4ccccc43)CC2)cc1 (centres undefined)
inactive: [1] | [3] | [4]

CN1C2CCC1/C(=C/c1ccccn1)C(=O)/C2=C\c1ccccn1
inactive: [1] | [2] | [4]

COc1cccc(C(c2nnnn2Cc2ccccc2)N2CCC(n3c(=O)[nH]c4ccccc43)CC2)c1OC (centres undefined)
inactive: [1] | [2] | [4]

COC(=O)C1=C(c2ccc(F)cc2OCc2ccccc2)C[C@@H]2CC[C@H]1N2C(=O)NCc1ccc(C)cc1
inactive: [1] | [3] | [4]

CC1CCC/C=C/C2CC(O)CC2C(O)/C=C/C(=O)O1 (centres undefined)
inactive: [1] | [2] | [4]

NC(=S)c1cn(C2OC(CO)C(O)C2O)c2ncnc(N)c12 (centres undefined)
inactive: [1] | [3] | [4]

O=C(Cc1cccnc1)N1CCCCN2[C@H](C1)[C@H](c1ccc(/C=C/c3ccccc3)cc1)[C@@H]2CO
inactive: [1] | [2] | [3] | [7] | [8]

COC(=O)C12OCC34C(CC5C(C)=C(O)C(=O)CC5(C)C3C(O)C1O)OC(=O)C(OC(=O)/C=C(\C)C(C)C)C24 (centres undefined)
inactive: [1] | [2] | [4]

COc1cccc(C(c2nnnn2-c2ccc3c(c2)OCCO3)N2CCC(n3c(=O)[nH]c4ccccc43)CC2)c1OC (centres undefined)
inactive: [1] | [2] | [4]

O=C(Cc1ccccn1)N1CCCCN2[C@@H](CO)[C@@H](c3ccc(-c4ccccc4F)cc3)[C@@H]2C1
inactive: [1] | [2] | [3] | [7] | [9] 31.6% [at 0.5 µM] | [8]

O=C(Cc1cccnc1)N1CCCCN2[C@H](C1)[C@H](c1ccc(C#CC3CCCC3)cc1)[C@@H]2CO
not listed: [5] | [6] | [9]
inactive: all other assays above

C[C@]12CC[C@H](O)C[C@H]1CC[C@@H]1[C@@H]2CC[C@]2(C)[C@@H](C3=CC(=O)OC3)CC[C@]12O
inactive: [1] | [3] | [4]

O=C(C1CC1)N1C[C@@H]2N[C@H](C1)[C@@H]2c1ccc(-c2ccncc2)cc1
inactive: [1] | [2] | [4]

Cc1ccc(OC(=O)N(C)C[C@@H]2OCc3ccccc3-c3c(n(C)c4ccccc34)C(=O)N([C@@H](C)CO)C[C@H]2C)cc1
inactive: [1] | [2] | [4] | [7] | [8]

O=C1NC2C(O)C(O)C(O)C(O)C2c2cc3c(c(O)c21)OCO3 (centres undefined)
inactive: [1] | [2] | [4]

COC1CC2C=C(C)C=CC=CC(=O)NC(c3ccccc3)CC=CCCC(O)CC(=O)C2=C1O (centres undefined)
inactive: [1] | [3]

C[C@@H]1O[C@@H](O[C@H]2C[C@@H](O)[C@]3(CO)[C@H]4[C@H](O)C[C@]5(C)[C@@H](C6COC(=O)C6)CC[C@]5(O)[C@@H]4CC[C@]3(O)C2)[C@H](O)[C@H](O)[C@H]1O (some centres undefined)
inactive: [1] | [2] | [4]

O=C(Cc1ccncc1)N1CCCCN2[C@H](C1)[C@H](c1ccc(C#Cc3ccccc3F)cc1)[C@@H]2CO
inactive: [1] | [2] | [3] | [4] | [8]

C[C@]12CC[C@H](O)C[C@H]1CC[C@@H]1[C@@H]2C[C@@H](O)[C@]2(C)[C@@H](C3=CC(=O)OC3)CC[C@]12O
inactive: [1] | [2] | [4]

CCC1CN2CCc3cc(OC)c(OC)cc3C2CC1CC1NCCc2c1[nH]c1ccc(O)cc21 (centres undefined)
inactive: [1] | [2] | [4]

CC(=O)OC1CC(OC2C(O)CC(OC3C(O)CC(OC4CCC5(C)C(CCC6C5CCC5(C)C(C7=CC(=O)OC7)C(O)CC65O)C4)OC3C)OC2C)OC(C)C1OC1OC(CO)C(O)C(O)C1O (centres undefined)
inactive: [1] | [4]

Cc1c(C(=O)c2cccc3ccccc23)c2cccc3c2n1[C@H](CN1CCOCC1)CO3
inactive: [1] | [3] | [4]
